Screens from PubChem BioAssay.
HT1080-NT tox – qHTS for induction of synthetic lethality in tumor cells producing 2HG: qHTS for the HT-1080-NT fibrosarcoma cell line. Potency, µM (top dose mostly 46.1 µM), actives largely listed as cytotoxic. AID 686970, 2013. hit rate 1.6% among 360,000. HT-1080-NT fibrosarcoma viability, CellTiter-Glo ATP luminescence, 48 h;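 also: NT is the 2HG producing partner of a matched IDH1 knockdown line; nearly all actives have a fitted effect of over 55% in size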
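750 cells/well, RPMI + 5% FBS; 2 h settle, compound pin-transfer, 48 h at 37 degrees C. CellTiter-Glo 10 min RT, luminescence. Normalized to DMSO and media-only wells.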
TDP1 cell CPT – qHTS for Inhibitors of human tyrosyl-DNA phosphodiesterase 1 (TDP1): qHTS in cells in presence of CPT; chicken DT40 Tdp1-/-;hTDP1 cells + 20 nM CPT, ATP luminescence, 48 h; Potency, µM (highest dose often 46.2 µM), usual class: inhibitors; hit rate 12% among 420,000; AID 686979, 2013; also: nearly all actives have a fitted effect of over 55% in size
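Cell growth measured by CellTiter-Glo luminescence after a minimum 48 h, 37 C compound exposure with 20 nM CPT in Tdp1-knockout DT40 cells stably expressing hTDP1, seeded 400/well; qHTS titration format.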
KB-3-1 cytotox – qHTS assay for MDR1-selective chemotherapeutics: Primary screen using the parental adenocarcinoma cell KB-3-1. Potency, µM (highest dose often 46.1 µM), most hits filed as cytotoxic. KB-3-1 viability, CellTiter-Glo ATP luminescence, 72 h. hit rate 1.4% among 400,000; also: nearly all actives have a fitted effect of over 60% in size
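Using CellTiter-Glo luminescence, growth of non-resistant KB-3-1 adenocarcinoma cells is assessed 72 h after pin-tool compound addition at 37 °C. Normalized responses across the concentration series yield fitted curves.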
KB-V1 cytotox – qHTS assay for MDR1-selective chemotherapeutics: Primary screen using the drug-selected MDR subline cells KB-V1. KB-V1 MDR cells viability, CellTiter-Glo, 72 h. Potency, µM (series often up to 46.1 µM), usual class: cytotoxic. hit rate 3.4% among 400,000; also: nearly all actives have a fitted effect of over 60% in size
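Readout: CellTiter-Glo luminescence, 10 min after addition. Cells: KB-V1 MDR subline, 72 h at 37 degrees C with compound. Analysis: corrected, normalized data fitted to concentration-effect curves.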
HT1080 IDH1KD tx – qHTS for induction of synthetic lethality in tumor cells producing 2HG: qHTS for the HT-1080-IDH1KD cell line; Potency, µM (series often up to 46.1 µM), most hits filed as cytotoxic; hit rate 2% among 360,000; AID 686971, 2013; HT-1080 IDH1 knockdown viability, ATP luminescence, 48 h
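Knockdown cells (IDH1KD HT-1080) received compounds 2 h after plating at 750 cells/well and were kept 48 h at 37 °C in 5% FBS RPMI. A CellTiter-Glo luminescence read gave % activity for curve fitting.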
TDP1 cell noCPT – qHTS for Inhibitors of human tyrosyl-DNA phosphodiesterase 1 (TDP1): qHTS in cells in absence of CPT; DT40 Tdp1-/- hTDP1 cells, no CPT, ATP luminescence, 48 h; AID 686978, 2013; Potency, µM (highest dose often 46.2 µM), actives largely listed as inhibitors; hit rate 15% among 420,000; also: nearly all actives have a fitted effect of over 55% in size
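DT40 Tdp1-/-;hTDP1 cells, no CPT (DMSO vehicle only), 400 cells/well; compounds pin-transferred; ≥48 hr, 37 °C; CellTiter-Glo 30 min RT dark, luminescence read.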
Numbers stand for hits; 0 = inactive; ? = inconclusive; - = no result given; [ ] = remark or other dose. An excerpt weighted towards active compounds, which were near 19% of everything screened. Calls follow the shape of the dose curve; as a rule, active = well fitted curve in the direction sought with a large enough effect; inconclusive = small, poorly fitted or top-dose-only effect, or another doubt; inactive = no such curve, though single readings can be large; an effect the other way counts as inactive or inconclusive.

SMILES | HT1080-NT tox | TDP1 cell CPT | KB-3-1 cytotox | KB-V1 cytotox | HT1080 IDH1KD tx | TDP1 cell noCPT
CCn1nc(-c2cccs2)nc2c(=O)n(C)c(=O)nc1-2 | 3.26µM | 0.581µM | ? | ? | 2.59µM | 1.16µM
CCCCCCn1c(N)c(C(=O)NCCN2CCOCC2)c2nc3ccccc3nc21 | ? | 21µM | ? | ? | ? | ?
CCCC(C)c1nnc(NC(=O)CCS(=O)(=O)c2ccccc2)s1 (stereo unspecified) | 0 | 7.31µM | 0 | 0 | 0 | 4.11µM
CSc1nnc(OC(=O)N(C)C)n1-c1ccc(Cl)cc1 | 0 | 0 | 0 | 0 | 0 | 0
C[C@]12CCC3C(CC[C@H]4C[C@H](O)[C@H](O)C[C@]34C)C1CC[C@@H]2O (stereo partly specified) | 0 | 20.6µM | 0 | ? | 0 | ?
COc1ccc(CN2CCNCC2)cc1 | 0 | 0 | 0 | 0 | 0 | ?
CCOC(=O)c1ccc(NC(=O)CSc2ccc(-c3cccnc3)nn2)cc1 | 0 | ? | 0 | 0 | 0 | ?
CC(=NCCc1c[nH]c2ccccc12)c1c(O)n(Cc2ccccc2)c(=O)[nH]c1=O | 0 | 7.31µM | 0 | 11.6µM | ? | 8.2µM
COC(=O)C1=C(c2ccc(F)cc2OCc2ccccc2)C[C@@H]2CC[C@H]1N2C(=O)NCc1ccc(OC)cc1 | 0 | ? | ? | 0 | 0 | ?
COC(=O)[C@@]1(C#N)[C@@H]2C=CC(C(C)=O)=CN2[C@@H](C(N)=O)[C@@H]1c1ccc(F)cc1 | 0 | 0 | 0 | 0 | 0 | ?
CC1(C)C(C(Cl)Cl)C2(Cl)C(Cl)C(Cl)C1(Cl)C2(Cl)Cl (stereo unspecified) | - | ? | - | - | - | 0
O=C1CC(c2ccc(Br)cc2)c2c(c3ccccc3oc2=O)O1 (stereo unspecified) | - | 0 | 0 | 0 | - | 0
O=C(c1ccc(C(F)(F)F)cc1)C1CCCN(Cc2ccncc2)C1 (stereo unspecified) | 0 | 10.3µM | ? | 7.31µM | 0 | 10.3µM
Nc1c(C(=O)NCCCc2ccccc2)c2nc3ccccc3nc2n1Cc1cccs1 | ? | ? | ? | 15µM | 0 | ?
C[N+]1(C)[C@@H]2CC[C@H]1CC(OC(=O)C(c1ccccc1)c1ccccc1)C2 (stereo partly specified) | 0 | ? | 0 | 0 | 0 | ?
CCCCn1c(N)c(N(CC(C)C)C(=O)c2cc(Br)c(Br)s2)c(=O)[nH]c1=O | 0 | ? | ? | 0 | 0 | 23.1µM
CCOCCCn1c(N)c(C(=O)Nc2sc3c(c2C(=O)OC)CCCC3)c2nc3ccccc3nc21 | 0 | 21µM | 0 | 0 | 0[9.24 µM] | 21µM
COc1c(C)cc(C(=O)C2CCCN(C3CCOCC3)C2)cc1C (stereo unspecified) | 0 | 0 | 0 | 0 | 0 | 0
CC1CCN2c3nc4ccccn4c(=O)c3CC3(C(=O)N(C)C(=O)N(C)C3=O)C2C1 (stereo unspecified) | 0 | 0 | 0 | 7.31µM | 0 | 0
COC(=O)C1=C(c2ccc(C(C)=O)cc2)C[C@@H]2CC[C@H]1N2C(=O)N1CCC(O)(c2ccc(Cl)cc2)CC1 | 0 | 16µM | 0 | 0 | 0 | 9.2µM
CCCCCCC(C)(C)c1ccc([C@@H]2C[C@H](O)CC[C@@H]2CCCO)c(O)c1 | - | 18.8µM | - | - | - | 2.99µM
CCCCn1c(N)c(N(CCOC)C(=O)CN2CC=C(c3ccccc3)CC2)c(=O)[nH]c1=O | 0 | ? | 0 | 0 | 0 | ?
CCc1ccc(OCC(=O)Nc2cc3oc4ccccc4c3cc2OC)cc1 | - | ? | 0 | 0 | - | ?
CN1CCc2nc(SCc3ccccc3Br)c(C#N)cc2C1 | 0 | ? | 0 | ? | 0 | 18µM
C[C@]12CCC(=O)C[C@@H]1CC[C@@H]1[C@@H]2CC[C@@]2(C)[C@H]1CC[C@]2(C)O | - | 0 | - | - | - | 0
